Screens from PubChem.
Most compounds without a hit are left out; they make up all but 0.93% or so of the library.
697 NFkB inh: inhibitors of the PMA/ionomycin-induced NF-kB reporter in 697 B cells; 697 B-cell NF-kB luciferase reporter, 16 h; inhibition, % at 4 µM; actives 0.33% (n = 330,000); in the data active = inhibition above about 35%
Jurkat NFkB inh: inhibitors of the PMA/ionomycin-induced NF-kB reporter in Jurkat cells. PMA/ionomycin-induced NF-kB luciferase reporter, luminescence. inhibition, % at 4 µM. actives 0.53% (n = 330,000). AID 435003; in the data active = inhibition above about 50%
CFTR F508del cor: CFTR F508del correction in bronchial cells. CFBE cells, YFP halide quenching; stimulated with forskolin plus potentiator P3; % fluorescence drop versus neutral controls. activity (quench increase), % at 7.58 µM. actives 0.36% (n = 350,000). AID 720511;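 active = mean added fluorescence quench of at least 8% versus neutral control, with both replicates also reaching 8%; inconclusive = only one of the mean or replicate conditions met; inactive = mean below 8% and not both replicates reaching 8%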;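 also: cells transiently co-express mutant CFTR-F508del with the halide-sensitive YFP; corrector assay measuring rescue of mutant channel to the surface after 24 h compound exposure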
HIF act: HIF pathway transcriptional activation. U2OS HRE-luciferase reporter, luminescence; normalized: DMSO 0%, desferrioxamine 100%. activation, % at 7.5 µM (by protocol). actives 0.32% (n = 300,000). AID 1910;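 active = mean activation of at least 10% of the iron chelator positive control signal, with at least half of replicates also reaching 10%; inconclusive = mean and replicate majority disagree about reaching 10%; inactive = mean and most replicates under 10%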
697 NFkB conf: lowers PMA/ionomycin-induced NF-kB signal in 697 B cells; actives 35% (n = 2,000); 697 B-cell NF-kB luciferase, 16 h; inhibition, % at 4 µM; AID 449746; shares compounds with 697 NFkB inh; in the data active = inhibition mostly above about 28%, no sharp cut-off; inactive = mostly below about 22%
* hit, by the source's call; i = inactive; ? = inconclusive; . = no result shown.

SMILES	697 NFkB inh	Jurkat NFkB inh	CFTR F508del cor	HIF act	697 NFkB conf
Cc1ccc(S(=O)(=O)Nc2cccc3c2O[C@@H](CN(C)S(=O)(=O)c2ccc(Cl)cc2)[C@H](C)CN([C@@H](C)CO)C3=O)cc1	.	.	-1	.	.
CC1CCN(S(=O)(=O)c2cnc(Cl)c(Br)c2)CC1	38*	-1	.	1	23
Cc1ccc(CNC(=O)CS(=O)(=O)Cc2nc(-c3ccccc3F)oc2C)cc1	-12	-12	-1	0	.
CO[C@H]1CN(C)C(=O)c2cc(NS(C)(=O)=O)ccc2OC[C@H](C)N(CC2CCCCC2)C[C@@H]1C	.	.	0	.	.
CCCC(=O)Nc1ccc2c(c1)OC[C@@H](C)N(C(=O)c1ccncc1)C[C@@H](C)[C@H](OC)CN(C)C2=O	.	.	2	.	.
C[C@H]1CN([C@@H](C)CO)S(=O)(=O)c2ccc(-c3cccnc3)cc2O[C@@H]1CN(C)C(=O)C1CC1	.	.	2	.	.
O=C(CCCc1nc(-c2ccccc2Cl)no1)NC1CCCC1	74*	1	3	-4	78*
COc1ccccc1-c1nc(C#N)c(N2CCN(c3ccccc3)CC2)o1	37*	11	.	-1	19
CCC(=O)N1CC(=O)N2[C@@H](CO)[C@H](c3ccc(C#Cc4cccc(OC)c4)cc3)[C@@H]2C1	.	.	-1	.	.
CC(C)c1nc(SCC(=O)Nc2nc3c(s2)CCCC3)c2ccccc2n1	-170	-3	.	0	.
CSc1ccc(C2NN=C(c3ccccc3)S2)cc1 (stereo not drawn)	-263	-102	2	0	-279
CC1=NN(c2ccccc2)C(=O)/C1=C\C=C\c1ccccc1	-57	1	-11	2	.
O=C(Nc1ccc(N2CCCC2)cc1)c1cccc(Cl)c1	-266	-119	1	1	-27
Cc1cc(=O)[nH]c(N/N=C/c2c[nH]c3ccccc23)n1	36*	4	1	0	7
CCN1C(=O)Nc2cccc3cccc1c23	37*	-5	-1	1	36*
CC(C)NC(=O)N[C@H]1C=C[C@H](CC(=O)N2CCCCC2)O[C@@H]1CO	.	.	1	.	.
CCOC(=O)C1CCCCN1C(=O)CCc1c(C)nc2cc(-c3ccccc3)nn2c1C (stereo not drawn)	35*	20	2	-2	27
COCC(=O)N(C)C[C@H]1Oc2cc(-c3ccc(C#N)cc3)ccc2S(=O)(=O)N([C@@H](C)CO)C[C@H]1C	.	.	1	.	.
CCCNC(=O)N(C)C[C@H]1Oc2ncc(C#Cc3ccncc3)cc2C(=O)N([C@H](C)CO)C[C@@H]1C	.	.	0	.	.
CC(C)Cn1c(N)c(C(=O)COC(=O)c2ccc3c(c2)OCCO3)c(=O)n(C)c1=O	-28	5	.	-1	.
CCCCC(=O)NC(c1ccc([N+](=O)[O-])cc1)c1c(O)ccc2ccccc12 (stereo not drawn)	-26	20	3	0	.
CO[C@H]1CN(C)C(=O)c2ccc(NC(=O)NC(C)C)cc2OC[C@@H](C)N(C(=O)C2CCC2)C[C@@H]1C	.	.	0	.	.
CN1CCN(C(=O)C[C@H]2CC[C@@H]3[C@H](COC[C@H](O)CN3Cc3ccc4c(c3)OCO4)O2)CC1	.	.	-3	.	.
CO[C@@H]1CN(C)C(=O)c2cc(NC(=O)Nc3c(C)noc3C)ccc2OC[C@@H](C)N(C)C[C@H]1C	.	.	-6	.	.
O=C(Nc1ccccc1)Nc1ncc([N+](=O)[O-])s1	-260	-80	-1	1	-351
SMILES	697 NFkB inh	Jurkat NFkB inh	CFTR F508del cor	HIF act	697 NFkB conf
Cc1ccc2nc(NC(=O)c3cccs3)sc2c1	-434	-138	.	.	-455
COCCN(Cc1nc(-c2ccc(-c3ccccc3)cc2)oc1C)C(C)C	-322	-25	1	-2	-436
CCN(CC)S(=O)(=O)c1cccc(NC(=O)c2ccc(Sc3nncn3C)c([N+](=O)[O-])c2)c1	37*	9	1	0	12
O=C(c1ccc(Cn2ccc([N+](=O)[O-])n2)cc1)N1CCN(Cc2ccccc2)CC1	-6	2	3	-1	.
Cc1ccc(S(=O)(=O)N/N=C/c2cccc([N+](=O)[O-])c2)cc1	12	-14	.	0	.
COc1ccc(C2=CC(=O)C[C@H](c3ccc(OC)cc3)C2)cc1	-7	-16	2	.	.
O=C(C[C@@H]1C=C[C@@H](NS(=O)(=O)c2ccccc2F)[C@@H](CO)O1)NCCCN1CCOCC1	.	.	2	.	.
COc1ccc(/C=N/NC(=O)c2c(C)nc3ccc(Cl)cn23)cc1OC	1	16	2	2	.
O=c1cc(-c2ccc(O)c(-c3c(O)cc(O)c4c(=O)cc(-c5ccc(O)cc5)oc34)c2)oc2cc(O)cc(O)c12	40*	-4	3	-1	14
COC(=O)C1C(=O)c2c([nH]c(C(=O)OCCOC(C)C)c2C)CC1C (stereo not drawn)	-27	-20	.	1	.
Cc1ccccc1-n1c(SCc2c(C)noc2C)nnc1-c1c[nH]c2ccccc12	40*	-10	.	-1	41*
Cc1ccc(Cc2cnc(NC(=O)c3cccs3)s2)cc1	-299	-124	.	4	-259
C#CCn1c(S(=O)(=O)Cc2ccc(F)cc2)nc(-c2ccccc2)c1-c1ccccc1	i	-84	.	-1	i
Cc1c(C(=O)Nc2nnc(C3CC3)s2)oc2ccccc12	-134	-61	4	.	.
Cc1cccc(NC(=O)c2cc3n(n2)C(C(F)(F)F)CC(c2ccc4c(c2)OCO4)N3)c1 (stereo not drawn)	36*	17	.	-1	3
Cc1[nH]c2ccccc2c1C(=O)CN1C(=O)NC2(CC(C)CC(C)(C)C2)C1=O (stereo not drawn)	38*	16	.	-1	49*
C(=N\Nc1nc2ccccc2[nH]1)/c1c[nH]c2ccccc12	-59	-21	.	3	.
O=C(N/N=C/c1ccc2c(c1)OCO2)c1cccc2ccccc12	-7	34	-2	2	.
COc1ccccc1/C=C1\SC(=S)N(CCC(=O)Nc2ccc(C(=O)O)c(O)c2)C1=O	17	2	1	0	.
COc1cc(-c2[nH]nc3c2C(c2ccco2)C(C#N)=C(N)O3)cc(OC)c1OC (stereo not drawn)	57*	17	-5	0	37*
CCCNC(=O)N1CC2(C1)CN(C(=O)CC)[C@@H](CO)c1[nH]c3cc(OC)ccc3c12	.	.	0	.	.
COc1ccc(/C=C2\SC(=S)N(CCC(=O)Nc3cccc(O)c3)C2=O)cc1	47*	0	1	3	54*
COc1ccc(/C=N/OCC(=O)NC(c2ccccc2)c2ccccc2)cc1OC	68*	44	.	-1	38*
CCN1C(=O)c2cccc3c(S(=O)(=O)N4CCC(C)CC4)ccc1c23	41*	-19	4	.	46*
CC(C)NC(=O)N1C[C@@H]2[C@H](c3ccccc31)[C@@H](CO)N2C(=O)Nc1ccccc1	.	.	0	.	.
